Data as given in ChEMBL document CHEMBL1961873, “Compounds: GSK PKIS; Assays: Nanosyn kinase panel” (2012).

Tests used:
[1] = target: Serine/threonine-protein kinase PAK 6 (Homo sapiens) (UniProt Q9NQU5); conditions: at 1 µM;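 further: values are mean percent inhibition of PAK6 kinase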
[2] = system: Tyrosine-protein kinase ABL1 (Homo sapiens), P00519 [E255K]; conditions: at 0.1 µM
[3] = system: Tyrosine-protein kinase ABL1 (Homo sapiens), P00519 [E255K]; conditions: at 1 µM
[4] = system: Tyrosine-protein kinase ABL1 (Homo sapiens), P00519 [H396P]; conditions: at 0.1 µM
[5] = system: Tyrosine-protein kinase ABL1 (Homo sapiens), P00519 [H396P]; conditions: at 1 µM
[6] = system: Tyrosine-protein kinase ABL1 (Homo sapiens), P00519 [M351T]; conditions: at 0.1 µM
[7] = system: Tyrosine-protein kinase ABL1 (Homo sapiens), P00519 [M351T]; conditions: at 1 µM
[8] = system: Tyrosine-protein kinase ABL1 (Homo sapiens), P00519 [Q252H]; conditions: at 0.1 µM
[9] = system: Tyrosine-protein kinase ABL1 (Homo sapiens), P00519 [Q252H]; conditions: at 1 µM
[10] = system: Tyrosine-protein kinase ABL1 (Homo sapiens), P00519 [T315I]; conditions: at 0.1 µM
[11] = system: Tyrosine-protein kinase ABL1 (Homo sapiens), P00519 [T315I]; conditions: at 1 µM
[12] = system: Tyrosine-protein kinase ABL1 (Homo sapiens), P00519 [Y253F]; conditions: at 0.1 µM
[13] = system: Tyrosine-protein kinase ABL1 (Homo sapiens), P00519 [Y253F]; conditions: at 1 µM
[14] = target: Tyrosine-protein kinase ABL1 (Homo sapiens) (UniProt P00519); conditions: at 0.1 µM
[15] = target: Tyrosine-protein kinase ABL1 (Homo sapiens) (UniProt P00519); conditions: at 1 µM
[16] = target: ALK tyrosine kinase receptor (Homo sapiens) (UniProt Q9UM73); conditions: at 0.1 µM
[17] = target: ALK tyrosine kinase receptor (Homo sapiens) (UniProt Q9UM73); conditions: at 1 µM
[18] = target: Tyrosine-protein kinase ABL2 (Homo sapiens) (UniProt P42684); conditions: at 0.1 µM
[19] = target: Tyrosine-protein kinase ABL2 (Homo sapiens) (UniProt P42684); conditions: at 1 µM
[20] = target: Tyrosine-protein kinase receptor UFO (Homo sapiens) (UniProt P30530); conditions: at 0.1 µM;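 further: values are mean percent inhibition of AXL from the GSK PKIS screen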
Chain of Tyrosine-protein kinase receptor UFO (Homo sapiens) (P30530 whole entry): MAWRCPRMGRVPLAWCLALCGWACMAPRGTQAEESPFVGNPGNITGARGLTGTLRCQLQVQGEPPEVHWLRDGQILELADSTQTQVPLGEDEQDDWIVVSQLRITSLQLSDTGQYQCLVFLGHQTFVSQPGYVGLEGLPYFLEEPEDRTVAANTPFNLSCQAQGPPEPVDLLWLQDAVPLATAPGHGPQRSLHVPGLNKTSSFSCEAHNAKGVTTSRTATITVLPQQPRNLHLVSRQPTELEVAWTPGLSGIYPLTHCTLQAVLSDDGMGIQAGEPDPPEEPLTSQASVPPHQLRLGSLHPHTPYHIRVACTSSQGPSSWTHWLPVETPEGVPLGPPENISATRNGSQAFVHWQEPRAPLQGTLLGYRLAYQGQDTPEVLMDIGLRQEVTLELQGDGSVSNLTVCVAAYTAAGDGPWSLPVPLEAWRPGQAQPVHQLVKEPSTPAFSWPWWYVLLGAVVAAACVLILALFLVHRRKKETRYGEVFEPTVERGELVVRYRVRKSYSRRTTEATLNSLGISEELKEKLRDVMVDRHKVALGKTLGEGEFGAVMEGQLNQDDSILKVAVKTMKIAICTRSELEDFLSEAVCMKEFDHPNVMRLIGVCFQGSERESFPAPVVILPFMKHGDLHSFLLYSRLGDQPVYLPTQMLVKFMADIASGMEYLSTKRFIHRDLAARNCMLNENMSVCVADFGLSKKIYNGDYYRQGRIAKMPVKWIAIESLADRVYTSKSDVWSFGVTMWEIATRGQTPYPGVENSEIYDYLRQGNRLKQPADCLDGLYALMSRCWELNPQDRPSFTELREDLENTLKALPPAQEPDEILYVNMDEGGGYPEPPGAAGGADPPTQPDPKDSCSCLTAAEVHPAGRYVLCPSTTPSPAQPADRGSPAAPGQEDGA

Chain of Serine/threonine-protein kinase PAK 6 (Homo sapiens) (Q9NQU5 whole entry, looked up): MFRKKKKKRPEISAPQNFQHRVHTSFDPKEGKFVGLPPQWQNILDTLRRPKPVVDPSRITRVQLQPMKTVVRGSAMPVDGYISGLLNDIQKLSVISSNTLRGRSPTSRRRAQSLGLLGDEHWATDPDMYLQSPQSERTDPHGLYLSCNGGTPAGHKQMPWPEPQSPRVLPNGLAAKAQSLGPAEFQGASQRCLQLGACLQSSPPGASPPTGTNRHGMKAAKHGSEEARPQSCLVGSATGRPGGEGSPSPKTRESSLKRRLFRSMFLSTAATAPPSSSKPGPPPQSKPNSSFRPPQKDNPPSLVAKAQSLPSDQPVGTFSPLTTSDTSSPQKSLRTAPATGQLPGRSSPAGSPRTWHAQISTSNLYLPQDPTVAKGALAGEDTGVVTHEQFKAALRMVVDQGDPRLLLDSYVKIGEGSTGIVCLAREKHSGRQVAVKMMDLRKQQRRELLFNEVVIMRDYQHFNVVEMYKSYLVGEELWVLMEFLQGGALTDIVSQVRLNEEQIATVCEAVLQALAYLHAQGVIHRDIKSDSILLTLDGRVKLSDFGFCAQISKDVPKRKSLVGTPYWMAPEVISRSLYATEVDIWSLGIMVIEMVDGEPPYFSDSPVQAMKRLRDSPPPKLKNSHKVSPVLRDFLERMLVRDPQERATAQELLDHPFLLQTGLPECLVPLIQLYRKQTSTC
Chain of ALK tyrosine kinase receptor (Homo sapiens) (Q9UM73 19-1620 limits assumed): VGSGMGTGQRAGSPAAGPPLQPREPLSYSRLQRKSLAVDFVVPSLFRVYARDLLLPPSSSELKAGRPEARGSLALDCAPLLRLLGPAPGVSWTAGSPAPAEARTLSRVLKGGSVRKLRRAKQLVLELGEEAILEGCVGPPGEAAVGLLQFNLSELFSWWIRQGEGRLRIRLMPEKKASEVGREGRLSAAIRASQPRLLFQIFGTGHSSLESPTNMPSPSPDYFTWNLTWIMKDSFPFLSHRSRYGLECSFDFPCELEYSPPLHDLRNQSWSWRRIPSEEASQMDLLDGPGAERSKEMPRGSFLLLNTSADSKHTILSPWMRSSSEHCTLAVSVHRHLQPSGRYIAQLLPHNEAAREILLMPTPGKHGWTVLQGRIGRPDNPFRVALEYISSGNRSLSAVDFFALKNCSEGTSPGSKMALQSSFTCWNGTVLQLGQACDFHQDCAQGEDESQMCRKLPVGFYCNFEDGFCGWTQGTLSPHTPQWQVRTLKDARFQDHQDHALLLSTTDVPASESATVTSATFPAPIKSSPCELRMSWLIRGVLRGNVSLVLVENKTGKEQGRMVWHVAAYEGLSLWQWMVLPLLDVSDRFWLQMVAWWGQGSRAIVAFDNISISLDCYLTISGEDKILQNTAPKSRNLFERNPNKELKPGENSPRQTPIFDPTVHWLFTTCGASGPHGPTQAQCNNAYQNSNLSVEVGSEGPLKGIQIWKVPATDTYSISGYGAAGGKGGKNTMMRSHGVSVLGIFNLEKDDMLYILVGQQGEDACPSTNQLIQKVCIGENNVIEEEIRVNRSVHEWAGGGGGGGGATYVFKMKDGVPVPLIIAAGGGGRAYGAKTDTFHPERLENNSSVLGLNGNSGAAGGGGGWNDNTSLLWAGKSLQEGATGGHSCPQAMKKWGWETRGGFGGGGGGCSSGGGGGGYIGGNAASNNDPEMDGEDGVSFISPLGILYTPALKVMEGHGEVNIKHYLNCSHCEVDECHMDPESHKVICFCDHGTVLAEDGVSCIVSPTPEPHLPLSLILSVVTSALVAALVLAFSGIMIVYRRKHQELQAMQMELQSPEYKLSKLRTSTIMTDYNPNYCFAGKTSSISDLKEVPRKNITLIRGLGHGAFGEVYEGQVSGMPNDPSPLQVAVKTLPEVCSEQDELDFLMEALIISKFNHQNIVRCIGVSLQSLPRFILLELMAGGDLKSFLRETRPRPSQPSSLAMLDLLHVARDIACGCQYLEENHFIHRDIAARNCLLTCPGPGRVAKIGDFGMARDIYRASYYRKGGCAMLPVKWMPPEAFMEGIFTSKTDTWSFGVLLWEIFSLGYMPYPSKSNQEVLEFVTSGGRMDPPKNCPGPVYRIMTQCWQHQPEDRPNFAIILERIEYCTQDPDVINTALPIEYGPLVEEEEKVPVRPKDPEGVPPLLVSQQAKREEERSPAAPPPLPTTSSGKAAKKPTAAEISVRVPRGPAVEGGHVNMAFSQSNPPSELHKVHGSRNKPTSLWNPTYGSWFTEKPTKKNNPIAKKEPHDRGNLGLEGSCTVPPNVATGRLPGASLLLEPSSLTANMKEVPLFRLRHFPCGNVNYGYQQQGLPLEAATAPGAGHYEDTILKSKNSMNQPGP
Chain of Tyrosine-protein kinase ABL2 (Homo sapiens) (P42684 whole entry): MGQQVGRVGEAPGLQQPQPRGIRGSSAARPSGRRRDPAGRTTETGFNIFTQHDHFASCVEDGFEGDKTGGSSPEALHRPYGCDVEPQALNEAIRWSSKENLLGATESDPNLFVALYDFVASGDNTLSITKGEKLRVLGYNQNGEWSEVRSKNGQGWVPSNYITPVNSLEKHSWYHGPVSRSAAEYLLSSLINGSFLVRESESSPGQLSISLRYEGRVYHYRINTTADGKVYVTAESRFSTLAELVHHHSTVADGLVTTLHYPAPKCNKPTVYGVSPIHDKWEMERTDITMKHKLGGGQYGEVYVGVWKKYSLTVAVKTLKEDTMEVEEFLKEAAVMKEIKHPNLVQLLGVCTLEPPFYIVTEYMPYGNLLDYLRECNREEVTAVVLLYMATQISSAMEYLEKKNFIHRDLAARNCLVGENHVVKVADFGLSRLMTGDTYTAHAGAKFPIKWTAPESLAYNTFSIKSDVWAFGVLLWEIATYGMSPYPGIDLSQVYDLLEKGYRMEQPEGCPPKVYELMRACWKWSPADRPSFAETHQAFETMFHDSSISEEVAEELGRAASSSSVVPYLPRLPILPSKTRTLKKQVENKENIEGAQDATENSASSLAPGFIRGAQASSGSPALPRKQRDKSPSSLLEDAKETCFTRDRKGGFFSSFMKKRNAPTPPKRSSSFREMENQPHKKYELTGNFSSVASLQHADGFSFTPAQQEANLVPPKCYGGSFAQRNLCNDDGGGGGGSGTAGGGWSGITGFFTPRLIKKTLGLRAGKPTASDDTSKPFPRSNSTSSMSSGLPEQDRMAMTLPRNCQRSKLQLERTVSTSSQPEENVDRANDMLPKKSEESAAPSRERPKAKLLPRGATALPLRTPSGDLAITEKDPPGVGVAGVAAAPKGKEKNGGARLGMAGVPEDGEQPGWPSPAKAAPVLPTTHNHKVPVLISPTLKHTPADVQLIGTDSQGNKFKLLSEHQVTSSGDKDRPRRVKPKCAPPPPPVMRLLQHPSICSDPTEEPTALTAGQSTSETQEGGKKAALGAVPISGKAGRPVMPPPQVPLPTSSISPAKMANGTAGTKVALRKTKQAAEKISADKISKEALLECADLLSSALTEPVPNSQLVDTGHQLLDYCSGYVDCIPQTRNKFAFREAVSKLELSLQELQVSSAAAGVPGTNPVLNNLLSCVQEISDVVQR

Row | Structure (SMILES) | inhibition [1] [%] | inhibition [2] [%] | inhibition [3] [%] | inhibition [4] [%] | inhibition [5] [%] | inhibition [6] [%] | inhibition [7] [%] | inhibition [8] [%] | inhibition [9] [%] | inhibition [10] [%] | inhibition [11] [%] | inhibition [12] [%] | inhibition [13] [%] | inhibition [14] [%] | inhibition [15] [%] | inhibition [16] [%] | inhibition [17] [%] | inhibition [18] [%] | inhibition [19] [%] | inhibition [20] [%]
1 | CCCN1CCC=C(c2ccc(Nc3nc(Nc4ccccc4C(N)=O)c4cc[nH]c4n3)c(C)c2)C1 | -5.41 | -0.02 | 5.11 | 2.87 | 7.11 | 1.17 | 5.02 | 3.91 | 8.95 | 1.37 | 12.1 | 1.82 | 7.55 | 5.84 | 16.4 | 76.2 | 82.1 | 10 | 13 | 8.88
2 | CC1=C(C(=O)Nc2ccc3[nH]ncc3c2)C(c2ccc(F)cc2)NC(=O)N1 (stereo not given) | -1.9 | -0.56 | 4.16 | 1.62 | 1.78 | 1.52 | 3.88 | 2.07 | 3.37 | 0.1 | 2.66 | 1.48 | 5.27 | 3.51 | 8.74 | 0.35 | 3.89 | 2.2 | 19.7 | -2.41
3 | CCn1c(-c2nonc2N)nc2cncc(C(=O)N3CC[C@H](N)C3)c21 | 3.33 | 3.58 | 2.43 | 5.83 | 2.94 | 2.2 | -0.9 | 4.86 | 2.19 | 2.09 | 3.27 | 2.94 | 3.51 | 4.28 | 4.33 | 3.95 | 3.52 | 5.33 | 7.29 | -5.66
4 | CCn1c(-c2nonc2N)nc2cnc(Oc3cccc(NC(=O)c4ccc(OCCN5CCOCC5)cc4)c3)cc21 | -8.77 | 3.79 | 3.89 | 4.58 | 4.2 | 2.23 | 2.73 | 4.73 | 3.88 | 4.38 | 4.26 | 5.27 | 4.41 | 3.37 | 11.1 | 1.15 | 3.72 | 4.56 | 7.99 | -6.28
5 | CS(=O)(=O)CCN(CC#N)Cc1ccc(-c2ccc3ncnc(Nc4ccc(OCc5cccc(F)c5)c(Cl)c4)c3c2)o1 | -7.94 | 0.94 | 1 | 1.77 | 1.89 | 0.73 | 0.36 | 0.95 | 0.42 | -0.08 | -0.34 | 2.36 | 1.9 | -2.3 | -2.95 | -2.83 | -0.48 | -2.62 | -1.72 | -6.1
6 | c1cnn2ncc(-c3ccnc(Nc4ccc5c(c4)OCCO5)n3)c2c1 | 9.62 | 4.75 | 20.4 | 6.51 | 34.4 | 6.73 | 40.9 | 9.02 | 40.7 | 6.27 | 35.9 | 9.16 | 36 | 7.67 | 38.7 | 3.96 | 31.7 | 7.27 | 43.9 | -2.3
7 | CCn1c(-c2nonc2N)nc2ccncc21 | -3.52 | 1.78 | -1.53 | -0.24 | -0.08 | 0.64 | 3.06 | 3.21 | -0.21 | -0.01 | -0.3 | -0.36 | 1.17 | 1.53 | 3.89 | 1.59 | 1.87 | 2.85 | -1.97 | -1.17
